Among the data in PubChem BioAssay (NCI) are growth values, retold here.

Among the test systems are T-47D breast; BT-549 breast; MDA-MB-435 melanoma; SW-620 colon; HCT-116 colon; HCC-2998 colon; KM12 colon.
Test in all cases: NCI-60 one-dose screen, 48 h (100 = growth as untreated, 0 = no growth, -100 = all killed)
Conditions in all cases: 10 µM unless noted

The panel holds about 83,000 compounds, 20% with a hit somewhere; the sample as a whole holds those more often.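 A percent growth of 40 corresponds to 60% growth inhibition; 0 means no net growth; -100 means all cells died. Active threshold: below 10.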 Unmarked numbers belong to inactive results. Calls of active or inactive are those of the source.

On to `COc1ccc2cc(-c3ccc(-c4ccc(C(=N)N)s4)s3)ccc2c1`, for which the growth is -9.45% (active) in the assay with T-47D breast; 98.6% in the assay with BT-549 breast; 0.918% (active) in the assay on MDA-MB-435 melanoma; -64.3% (active) with SW-620 colon; -29.5% (active) in the assay on HCT-116 colon; -58.1% (active) in the assay on HCC-2998 colon. Also, the growth in the assay on KM12 colon is -14.5% (active).
Consider `CCOC(=O)c1c(-c2ccc(Cl)cc2)c(C#N)c2c(C#N)c(N)nn2c1N`, for which the growth in the assay with T-47D breast was 46.5%; with BT-549 breast it was 68.5%; with MDA-MB-435 melanoma it was 5.38% (active); with SW-620 colon, 52.6%; in the assay on HCT-116 colon, 59.5%; in the assay on HCC-2998 colon, 83.6%. In addition, in the assay on KM12 colon, the growth was 58.7%.
Regarding `CCOC(=O)n1cc(-c2nonc2-c2cn(C)c3ccccc23)c2ccccc21`, the growth in the assay on T-47D breast was 40.6%; in the assay with BT-549 breast it was 55.3%; in the assay with MDA-MB-435 melanoma, -8% (active); with SW-620 colon it was 18.8%; with HCT-116 colon it was 22.3%; in the assay on HCC-2998 colon, 60.9%. Further, the growth in the assay on KM12 colon was 29.1%.
As for `COc1ncc2cc1NS(=O)(=O)c1cccc(c1)C(=O)NCC1=CC=C(S1)c1ncnc3c1SC2=C3C`, the growth was -29% (active) in the assay on T-47D breast; -52.7% (active) in the assay with BT-549 breast; -28.6% (active) in the assay on MDA-MB-435 melanoma; 3.04% (active) in the assay on SW-620 colon; -31.8% (active) in the assay with HCT-116 colon; -43.1% (active) in the assay on HCC-2998 colon. Also, the growth with KM12 colon was -62.1% (active).
Take `COc1ccc(-c2cc(C(=O)N3N=C(c4ccc(N)cc4)CC3c3ccccc3)c3ccccc3n2)cc1` (stereo unspecified): the growth in the assay on T-47D breast was 38.2%; in the assay on BT-549 breast, 41.3%; in the assay with MDA-MB-435 melanoma it was -20% (active); in the assay on SW-620 colon, 23.4%; with HCT-116 colon, 17.8%; in the assay with HCC-2998 colon, 59.9%. Further, the growth in the assay with KM12 colon was 25.1%.
In the case of `C=C1C(=O)O[C@H]2[C@H]1CC/C(COC(=O)NCc1ccc(Cn3c(=O)sn(-c4ccc(OC)cc4)c3=O)cc1)=C\CC[C@@]1(C)O[C@@H]21`, the growth was 18.5% in the assay on T-47D breast; 73.1% with BT-549 breast; 67.1% in the assay on MDA-MB-435 melanoma; -59.8% (active) with SW-620 colon; 5.31% (active) with HCT-116 colon; 97.5% in the assay with HCC-2998 colon. In the assay with KM12 colon, the growth was 95.3%.
As for `Cc1cc(C)c(-c2c(O)c(Br)c(-c3c(C)cc(C)c(Br)c3C)c(O)c2Br)c(C)c1Br`, the growth in the assay on T-47D breast was -19.4% (active); with BT-549 breast it was 22.2%; with MDA-MB-435 melanoma it was 13.1%; in the assay on SW-620 colon it was 3.38% (active); in the assay on HCT-116 colon, 9.25% (active); in the assay on HCC-2998 colon it was 37.3%. In the assay with KM12 colon, the growth is 12.2%.
With `O=C1Nc2ccc(F)cc2/C1=N/c1nnc(Sc2ccccc2)s1`, the growth in the assay on T-47D breast is 61.5%; in the assay with BT-549 breast, 105%; with MDA-MB-435 melanoma it was 99.7%; in the assay with SW-620 colon, 91.9%; in the assay on HCT-116 colon, 99.3%; in the assay on HCC-2998 colon it was 104%. The growth in the assay with KM12 colon is 88%.
For `C(/C=C/c1ccccc1)=Nc1ccc(CCc2ccc(N=C/C=C/c3ccccc3)cc2)cc1`, the growth with T-47D breast is 97.5%; with BT-549 breast it was 91.9%; with MDA-MB-435 melanoma, 115%; with SW-620 colon, 51.6%; with HCT-116 colon it was 54.1%; in the assay on HCC-2998 colon, 108%. Besides, in the assay on KM12 colon, the growth was 106%.
Turning to `CCOC(=O)C1=C(C)N=C2SC=C(c3ccccc3)N2[C@H]1c1cn[nH]c1-c1ccc(Cl)cc1`, the growth was 38.8% in the assay on T-47D breast; 34.1% in the assay on BT-549 breast; 49.4% in the assay with MDA-MB-435 melanoma; 37.7% with SW-620 colon; 18.5% with HCT-116 colon; 109% in the assay with HCC-2998 colon. Besides, the growth in the assay on KM12 colon was 59.4%.
As for `CCCCCSB(SCCCCC)c1ccccc1`, the growth in the assay with T-47D breast was 94.3%; in the assay on BT-549 breast it was 105%; in the assay with MDA-MB-435 melanoma, 103%; in the assay on SW-620 colon it was 100%; in the assay with HCT-116 colon, 106%; in the assay on HCC-2998 colon, 88.7%. Besides, the growth in the assay on KM12 colon is 107%.
As to `Cc1nc2sc(C(=O)Nc3ccccc3)c(N)c2cc1C(=O)/C=C/c1ccccc1`, the growth in the assay with T-47D breast was 1.62% (active); in the assay with BT-549 breast it was -7.07% (active); in the assay with MDA-MB-435 melanoma it was -38.2% (active); in the assay on SW-620 colon, -37.6% (active); with HCT-116 colon, -66.9% (active); with HCC-2998 colon, -80.5% (active). The growth in the assay with KM12 colon is -42.1% (active).
`Cc1ccc(/C=C2\CN(C(=O)C(Cl)Cl)C/C(=C\c3ccc(C)cc3)C2=O)cc1`: the growth was -29% (active) in the assay on T-47D breast; -15.3% (active) with BT-549 breast; -75.1% (active) with MDA-MB-435 melanoma; -66.6% (active) in the assay on SW-620 colon; -84.6% (active) with HCT-116 colon; -89.6% (active) in the assay with HCC-2998 colon. In addition, the growth with KM12 colon was -65.8% (active).
`Clc1ccc(-c2nc(-c3c[nH]c4ncccc34)cs2)cc1`: the growth in the assay on T-47D breast was 62.4% [100 µM]; with BT-549 breast, 47.2% [100 µM]; in the assay on MDA-MB-435 melanoma, 89.2% [100 µM]; in the assay with SW-620 colon, 74.3% [100 µM]; in the assay with HCT-116 colon, 38.6% [100 µM]; in the assay with HCC-2998 colon, 90.2% [100 µM]. Further, the growth with KM12 colon is 76.1% [100 µM].
In the case of `CN1C(=O)/C(=C/c2ccc(C(=O)Nc3ncc(Cc4ccc(F)cc4)s3)cc2)SC1=S`, the growth in the assay on T-47D breast is 34.5%; with BT-549 breast it was 54.9%; in the assay with MDA-MB-435 melanoma it was -36.3% (active); with SW-620 colon, 28.8%; in the assay on HCT-116 colon, 32.6%; with HCC-2998 colon it was 41.1%. Moreover, the growth in the assay with KM12 colon is 15.6%.
As for `O=C1c2cccnc2C(=O)c2c1c(C(=O)OCCCN1CCCCC1)c1ccccn21`, the growth is 24% in the assay with T-47D breast; -24.1% (active) with BT-549 breast; -41.5% (active) in the assay with MDA-MB-435 melanoma; -60.1% (active) in the assay with SW-620 colon; -20.3% (active) with HCT-116 colon; -35.7% (active) in the assay on HCC-2998 colon.
